The target in the experiment is Genome polyprotein (dengue virus type 2) (UniProt P29990).
[1] abbreviates: Thailand/16681/1984, Concentration 25.0 uM, Number of replicates 1.0.

In all, about 2,000 compounds went through this assay and about 110 (5.5%) showed an effect of 50% or more. The list comes from a sample in which strong results are over-represented; it also holds similar structures and randomly drawn compounds.

A word on the inhibition: it is the relative decrease from the control value, in per cent. Turning to `C[C@@H](Cc1ccc(O)cc1)NC(=O)C1CCN(c2ccc(C=O)cc2)CC1`, the inhibition under setting [1] worked out at 12.7%.

As to `Cc1cc(CO)c2cccc(CC(=O)N3CC4(CCCOC4)C3)c2n1`, the inhibition is -6.59% (Thailand/16681/1984, Concentration 49.95 uM, Number of replicates 2.0, Standard deviation 0.772673116128399 %) and -6.27% (Thailand/16681/1984, Concentration 99.9 uM, Number of replicates 2.0, Standard deviation 1.1105448445025274 %).

As to `CC(C)(CO)NC(=O)c1cc(Cl)cc(NC(=O)c2cc(-c3ccc(Cl)cc3)n[nH]2)c1`, the inhibition runs as follows: (Thailand/16681/1984, Concentration 49.5 uM, Number of replicates 2.0, Standard deviation 0.12694171370832513 %) 1.06%; (Thailand/16681/1984, Concentration 99.01 uM, Number of replicates 2.0, Standard deviation 0.3683389265193805 %) 1.45%; (Thailand/16681/1984, Concentration 198.0 uM, Number of replicates 2.0, Standard deviation 0.21850629000727306 %) 2.52%.

Regarding `Cc1cc(CO)c2cccc(C[C@H](NC(=O)C(=O)c3ccco3)C(=O)O)c2n1`, the inhibition runs as follows: (Thailand/16681/1984, Concentration 49.95 uM, Number of replicates 2.0, Standard deviation 2.1984135254678594 %) 1.13%; (Thailand/16681/1984, Concentration 99.9 uM, Number of replicates 2.0, Standard deviation 0.8113996635889369 %) 5.56%.

As to `c1ccc2c(CN3CCC(c4c[nH]c5cccnc45)CC3)n[nH]c2c1`, the inhibition by setting is: (Thailand/16681/1984, Concentration 49.5 uM, Number of replicates 2.0, Standard deviation 0.8795107409501791 %) 2.18%; (Thailand/16681/1984, Concentration 99.01 uM, Number of replicates 2.0, Standard deviation 0.8626664157680123 %) 3.05%; (Thailand/16681/1984, Concentration 198.0 uM, Number of replicates 2.0, Standard deviation 1.2603111418750788 %) 5.34%.

With `Cc1cc(CO)c2cccc(C[C@H](NC(=O)C[C@H]3CCCN3)C(=O)O)c2n1`, the inhibition is, setting by setting: (Thailand/16681/1984, Concentration 49.95 uM, Number of replicates 2.0, Standard deviation 0.0013512279632592627 %) 3.5%; (Thailand/16681/1984, Concentration 99.9 uM, Number of replicates 2.0, Standard deviation 1.378906641613337 %) 9%.

Take `Cc1cnccc1NC(=O)c1cc(C2CCC2)n(C)c1C`: the inhibition (Thailand/16681/1984, Concentration 49.5 uM, Number of replicates 2.0, Standard deviation 0.7067686370209446 %) was determined as 0.618%; the inhibition (Thailand/16681/1984, Concentration 99.01 uM, Number of replicates 2.0, Standard deviation 0.7459418989288495 %) worked out at 1.95%; the inhibition (Thailand/16681/1984, Concentration 198.0 uM, Number of replicates 2.0, Standard deviation 0.11875700646175207 %) is 4.33%.

As to `N#Cc1cccc(-c2nc3c(C(=O)Nc4cccnc4)cc(Cl)cc3[nH]2)c1`, the inhibition (Thailand/16681/1984, Concentration 99.5 uM, Number of replicates 2.0, Standard deviation 0.04165727071859149 %) amounted to 7.45% and the inhibition (Thailand/16681/1984, Concentration 295.6 uM, Number of replicates 2.0, Standard deviation 4.418006643102565 %) was 20.3%.

`N#Cc1cccc(-c2nc3c(C(=O)Nc4ccccc4)cc(Cl)cc3[nH]2)c1`: the inhibition worked out at 14.4% (Thailand/16681/1984, Concentration 99.5 uM, Number of replicates 2.0, Standard deviation 7.963520922762683 %) and 56.6% (Thailand/16681/1984, Concentration 295.6 uM, Number of replicates 2.0, Standard deviation 58.7613445679075 %).

With `N#Cc1cccc(-c2nc3c(C(=O)NCc4ccccc4)cc(Cl)cc3[nH]2)c1`, the inhibition is -4.99% (Thailand/16681/1984, Concentration 99.5 uM, Number of replicates 2.0, Standard deviation 0.16663009439873022 %) and 8.64% (Thailand/16681/1984, Concentration 295.6 uM, Number of replicates 2.0, Standard deviation 26.28702583112172 %).

For the compound `N#Cc1cccc(-c2nc3c(C(=O)Nc4ccncc4)cc(Cl)cc3[nH]2)c1`, the inhibition is, setting by setting: (Thailand/16681/1984, Concentration 99.5 uM, Number of replicates 2.0, Standard deviation 0.8007493235576281 %) 6.92%; (Thailand/16681/1984, Concentration 295.6 uM, Number of replicates 2.0, Standard deviation 3.318711635404566 %) 36.2%.

`N#Cc1cccc(-c2nc3c(C(=O)NCc4cccnc4)cc(Cl)cc3[nH]2)c1`: the inhibition came out at 6.57% (Thailand/16681/1984, Concentration 99.5 uM, Number of replicates 2.0, Standard deviation 2.321247122631555 %) and 38.2% (Thailand/16681/1984, Concentration 295.6 uM, Number of replicates 2.0, Standard deviation 6.98688470817418 %).

In the case of `CCc1ccc(-c2ccccc2C(=O)Nc2cnn(C)c2)c(F)c1`, the inhibition (Thailand/16681/1984, Concentration 49.5 uM, Number of replicates 2.0, Standard deviation 0.8455770066617545 %) was -0.985%; the inhibition (Thailand/16681/1984, Concentration 99.01 uM, Number of replicates 2.0, Standard deviation 1.2261793384720772 %) is -0.538%; the inhibition (Thailand/16681/1984, Concentration 198.0 uM, Number of replicates 2.0, Standard deviation 2.01798052784263 %) is 0.736%.

As to `O=C(Nc1ccc2c(c1)CNC2)c1cc(Cl)cc2[nH]c(-c3cc(C4CC4)[nH]n3)nc12`, the inhibition (Thailand/16681/1984, Concentration 99.5 uM, Number of replicates 2.0, Standard deviation 0.13306805316732315 %) is 94.6% and the inhibition (Thailand/16681/1984, Concentration 295.6 uM, Number of replicates 2.0, Standard deviation 0.23606011523727233 %) worked out at 88.6%.

In the case of `CCc1ccc(-c2nc3c(C(=O)Nc4ccc5c(c4)CNC5)cc(Cl)cc3[nH]2)cc1`, the inhibition runs as follows: (Thailand/16681/1984, Concentration 99.5 uM, Number of replicates 2.0, Standard deviation 0.07636874080258764 %) 91.5%; (Thailand/16681/1984, Concentration 295.6 uM, Number of replicates 2.0, Standard deviation 0.5542721932424032 %) 83.9%.

As to `CC(C)NC(=O)[C@H](Nc1ccc2c(c1)CNC2)c1cc(Cl)cc2[nH]c(-c3ccccc3)nc12`, the inhibition is, setting by setting: (Thailand/16681/1984, Concentration 99.5 uM, Number of replicates 2.0, Standard deviation 1.6408381783405366 %) 91.5%; (Thailand/16681/1984, Concentration 295.6 uM, Number of replicates 2.0, Standard deviation 0.018514941963441705 %) 97.4%.

As to `CCn1ncc(-c2ccccc2C(=O)Nc2cnn(C)c2)c1F`, the inhibition (Thailand/16681/1984, Concentration 49.5 uM, Number of replicates 2.0, Standard deviation 1.7362397615810676 %) is -3.37%; the inhibition (Thailand/16681/1984, Concentration 99.01 uM, Number of replicates 2.0, Standard deviation 3.5632406540879202 %) was -3.71%; the inhibition (Thailand/16681/1984, Concentration 198.0 uM, Number of replicates 2.0, Standard deviation 2.004108271976906 %) is -1.89%.

With `COc1c(Cl)cccc1NC(=O)C1CCN(c2ccc(C=O)cc2)CC1`, the inhibition under setting [1] came to 13.9%.

In the case of `C[C@H]1CCC[C@H](C)N1CCNC(=O)C1CCN(c2ccc(C=O)cc2)CC1`, the inhibition under setting [1] was found to be 12.4%.

As for `CNC(=O)c1cn(C[C@H]2CCCN2C(=O)c2cccc3ncsc23)nn1`, the inhibition is, setting by setting: (Thailand/16681/1984, Concentration 49.5 uM, Number of replicates 2.0, Standard deviation 0.1358580059513503 %) 0.293%; (Thailand/16681/1984, Concentration 99.01 uM, Number of replicates 2.0, Standard deviation 0.18464096005398162 %) 0.707%; (Thailand/16681/1984, Concentration 198.0 uM, Number of replicates 2.0, Standard deviation 0.18359188284769695 %) 0.879%.

In the case of `O=Cc1ccc(N2CCC(C(=O)NCc3ccc(Br)s3)CC2)cc1`, the inhibition under setting [1] is 12.4%.

For `N#Cc1cccc(-c2nc3c(C(=O)Nc4ccc5c(c4)CNC5)cc(Cl)cc3[nH]2)c1`, the inhibition by setting is: (Thailand/16681/1984, Concentration 99.5 uM, Number of replicates 2.0, Standard deviation 0.0717454001083366 %) 96.4%; (Thailand/16681/1984, Concentration 295.6 uM, Number of replicates 2.0, Standard deviation 0.16315483385791593 %) 93.6%.

For the compound `Cc1cnccc1NC(=O)c1cccc(C(F)(F)F)n1`, the inhibition runs as follows: (Thailand/16681/1984, Concentration 49.5 uM, Number of replicates 2.0, Standard deviation 0.6191824281934856 %) 0.024%; (Thailand/16681/1984, Concentration 99.01 uM, Number of replicates 2.0, Standard deviation 1.7542746720133946 %) -0.908%; (Thailand/16681/1984, Concentration 198.0 uM, Number of replicates 2.0, Standard deviation 1.379232208237382 %) -0.988%.

Regarding `O=C(Nc1ccc2c(c1)CNC2)c1cc(Cl)cc(C(F)(F)F)n1`, the inhibition came out at 98% (Thailand/16681/1984, Concentration 99.5 uM, Number of replicates 2.0, Standard deviation 0.07984298981903766 %) and 99.8% (Thailand/16681/1984, Concentration 295.6 uM, Number of replicates 2.0, Standard deviation 0.03008678069059277 %).

With `N#Cc1cccc(-c2nc3c(C(=O)NCc4ccccn4)cc(Cl)cc3[nH]2)c1`, the inhibition is, setting by setting: (Thailand/16681/1984, Concentration 99.5 uM, Number of replicates 2.0, Standard deviation 0.024300186977441064 %) -1.93%; (Thailand/16681/1984, Concentration 295.6 uM, Number of replicates 2.0, Standard deviation 0.2349015826654049 %) 5.47%.

Consider `Cn1ncc2c(C(=O)Nc3ccc4c(c3)CNC4)cc(-c3cccnc3)nc21`, for which the inhibition is -0.716% (Thailand/16681/1984, Concentration 99.5 uM, Number of replicates 2.0, Standard deviation 0.6966055883154065 %) and 16.8% (Thailand/16681/1984, Concentration 295.6 uM, Number of replicates 2.0, Standard deviation 0.8690208118243027 %).

Take `N#Cc1cccc(NC(=O)c2cccc(OCc3c(Cl)cccc3Cl)c2)c1`: the inhibition runs as follows: (Thailand/16681/1984, Concentration 49.5 uM, Number of replicates 2.0, Standard deviation 0.9750482899240065 %) 1.9%; (Thailand/16681/1984, Concentration 99.01 uM, Number of replicates 2.0, Standard deviation 10.511808397875392 %) 16.1%; (Thailand/16681/1984, Concentration 198.0 uM, Number of replicates 2.0, Standard deviation 5.918696266313343 %) 7%.

(Values after ChEMBL document CHEMBL5606460, “ASAP - DENV-2 NS2B-NS3 protease fluorescence single point” (2024).)
